Whole data set: some 3,600 compounds, median “viability index relative to DMSO control” near 0.81, cut for the lowest 2% near 0.13. Only a selection was taken, and the lowest values are over-represented in it overall.
Test system: Plasmodium falciparum NF54 stage V gametocytes
Assay: viability index relative to DMSO control (fraction); higher = less gametocyte killing
Conditions: 1.25 µM, incubation time: 72 h
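Further: Saponin-lysis sexual stage assay in serum-free medium: MitoTracker Red CMXRos staining plus saponin, high-content imaging, particle count per well divided by plate mean of DMSO wells.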

Row | SMILES | viability index
1 | Cc1c2ccccc2cc(Cc2ccccc2)[n+]1C | 0.76
2 | COC1=C(Nc2cccc(C(F)(F)F)c2)C(=O)c2ccccc2C1=O | 0.606
3 | Cc1cc(C)n(-c2ncc(-c3ccc([N+](=O)[O-])cc3)cn2)n1 | 1.02
4 | Brc1ccc2[nH]c3nc4ccccc4nc3c2c1 | 0.699
5 | CNC1=C(N(Cc2ccc(Cl)c(Cl)c2)C(C)=O)C(=O)c2ccccc2C1=O | 0
6 | CCCCCc1ccc(OCCCC[n+]2cccc(C)c2C)c(CCCCC)c1 | 0.521
7 | CC(=O)Nc1nc(C)c(-c2csc(Nc3ccc(C)cc3)n2)s1 | 0.351
8 | Cc1nc2sccn2c1-c1csc(Nc2ccccn2)n1 | 0.89
9 | CCOC(=O)c1c(-c2ccccc2)oc2c1C(=O)c1ccccc1C2=O | 0.461
10 | CC(C=NNC(N)=S)=NNC(N)=S | 0.131
11 | S=C(NN=Cc1ccccn1)NC1CC2C=CC1C2 (stereo not given) | 0.0456
12 | Cc1cccc(-c2nc3cc(NC(=S)NC(=O)c4ccc(Cl)cc4)ccc3o2)c1 | 0.808
13 | C=CC[n+]1cccc2c3ccccc3ccc21 | 0.706
14 | O=C(CN1CCN(C(=O)c2ccccc2)CC1)Nc1ccc(-c2nc3cc(NC(=O)CN4CCN(C(=O)c5ccccc5)CC4)ccc3o2)cc1 | 0.951
15 | Cc1cc(NCCCN(C)C)c2ccccc2n1 | 0.888
16 | C(=NNc1nc2ccccc2[nH]1)c1c[nH]c2ccccc12 | 0.558
17 | O=C1OC(c2ccccc2)=NC1=C(Cl)Cl | 1.1
18 | COc1ccccc1/C=C/CN1CCN(c2ccccn2)CC1 | 1.15
19 | COc1ccc(NC(=O)NCc2cccn2Cc2ccc(F)cc2)cc1OC | 0.952
20 | CC(=O)N(C1=C(N2CCOCC2)C(=O)c2ccccc2C1=O)c1ccc(C(C)C)c(C)c1 | 0.509
21 | N=C1NC(=O)C(=CC=Cc2ccc([N+](=O)[O-])o2)S1 | 0.0408
22 | CC(=O)N(C1=C(N2CCCCC2)C(=O)c2ccccc2C1=O)c1cccc(F)c1 | 0.833
23 | CCn1c(CSc2nc(C)cc(C)n2)nnc1SCC(N)=O | 1.13

Row | SMILES | viability index
24 | Cc1oc2c(c1C(=O)NCc1cccnc1)C(=O)c1ccccc1C2=O | 0.231
25 | Cc1cc(N2CCC(C)CC2)nc(-n2nc(C)cc2C)n1 | 0
26 | CCOC(=O)c1nnn(-c2nonc2N)c1-c1ccc(Br)cc1 | 0.676
27 | CCOC(=O)c1c(NC(=O)CSc2nnc(CNC(=O)c3ccc(C)c(C)c3)n2C2CCCCC2)sc2c1CCC2 | 0.784
28 | CCN(CC)c1ccc(C=NNC(=O)c2ccc(Nc3nc(-c4ccccc4)cs3)cc2)c(O)c1 | 0.675
29 | O=C(Nc1ccc(-c2nc3ccccc3[nH]2)cc1)c1ccc(Cl)c(Cl)c1 | 1.03
30 | CCOC(=O)c1ccc2nc3c(nc2c1)C(=O)c1ccccc1C3=O | 0.359
31 | CN(C)CCN1CCN(c2ccnc3cc4ccccc4cc23)CC1 | 0.84
32 | CCOC(=O)C1=C(C)NC2=C(C(=O)CC(c3ccc(Cl)cc3)C2)C1c1ccc(Br)cc1 (stereo not given) | 0.725
33 | COc1cccc(C(=O)NC(c2ccc(Cl)cc2)c2cc(Cl)c3cccnc3c2O)c1 (stereo not given) | 0.523
34 | Cc1ccc(OCCCCN2CCOCC2)c([N+](=O)[O-])c1 | 0.798
35 | COc1cc(OC)c(NC(=O)C2c3ccccc3C(=O)N(CC(C)C)C2c2cccs2)cc1Cl (stereo not given) | 0.0683
36 | CC(C)CN1C(=O)c2ccccc2C(C(=O)Nc2ccc(F)c(Cl)c2)C1c1cccs1 (stereo not given) | 0.237
37 | CC(=NNC(N)=S)C(C)=NNC(N)=S | 0.27
38 | CCN(CC)S(=O)(=O)c1cc(C(=O)O)ccc1Cl | 0.971
39 | CCOc1cc([N+](=O)[O-])cc(C=Nc2cccc(NC(=O)c3ccco3)c2)c1O | 0.989
40 | COC(OC)C(C)=NNC(N)=S | 0.112
41 | CC(=O)N(C1=C(N2CCOCC2)C(=O)c2ccccc2C1=O)c1cccc(Cl)c1 | 0.0385
42 | COc1ccc(C2CC(=O)C3=C(C2)NC(=O)CC3c2ccc([N+](=O)[O-])cc2)cc1OC (stereo not given) | 0.406
43 | O=C(Nc1ccc(F)c(F)c1)c1ccccc1[N+](=O)[O-] | 1.03
44 | O=c1c(=Cc2ccc(-c3ccc([N+](=O)[O-])cc3Cl)o2)sc2nc3ccccc3n12 | 0.699
45 | COc1ccc(Cl)cc1NC(=O)C1c2ccccc2C(=O)N(CC(C)C)C1c1cccs1 (stereo not given) | 0.426
46 | O=C(Nc1ccc(-c2nc3cc(NC(=O)C(c4ccccc4)c4ccccc4)ccc3[nH]2)cc1)C(c1ccccc1)c1ccccc1 | 0.908

Row | SMILES | viability index
47 | Cc1ccc(Nc2nc(-c3ccccn3)cs2)cc1 | 0.127
48 | O=C(Nc1ccc(-c2nc3ccc(NC(=O)c4ccc(Br)o4)cc3[nH]2)cc1)c1ccc(Br)o1 | 1.1
49 | CC1(C)Cc2c(sc(NC(=O)CCl)c2C#N)CO1 | 0.556
50 | COC(=O)c1ccc(C=NNc2cc(C)nc3ccc(OC)cc23)cc1 | 0.0573
51 | Cc1c(CN2CCC(N3CCC(C(=O)NC4CC4)CC3)CC2)[nH]c2c(Cl)cccc12 | 0.865
52 | CCOC(=O)c1[nH]nc(C(=O)c2ccccc2)c1-c1ccccc1 | 1.27
53 | CCn1c(C=CN(C)c2ccccc2)[n+](CC)c2cc(Cl)ccc21 | 1
54 | CC(=O)N(C1=C(N(C)C)C(=O)c2ccccc2C1=O)c1ccc(F)cc1 | 0.0453
55 | CC(=O)c1ccc(N2CCN(Cc3cc(-c4ccnc5cc(Cl)ccc45)ccc3O)CC2)cc1 | 0.433
56 | COc1ccc2c(c1)OC(O)(C(F)(F)C(F)(F)F)CC2=O (stereo not given) | 0.6
57 | CN1CCC(CCNCc2ccc(OCC(O)CN(C)Cc3ccccc3)cc2)CC1 (stereo not given) | 0.856
58 | CCN(CC)Cc1cc(Nc2ccnc3cc(Cl)ccc23)ccc1O | 0.873
59 | Cc1ccc(N2C(N)=NC(N)=NC2(C)C)cc1 | 0.985
60 | CC(=O)N(C1=C(N(C)C)C(=O)c2ccccc2C1=O)c1ccc(F)c(F)c1 | 0.0288
61 | CCOC(=O)c1oc2cc(O)c(CC)cc2c(=O)c1-c1ccc2c(c1)OCO2 | 1.09
62 | CC(=O)N(C1=C(N(C)C)C(=O)c2ccccc2C1=O)c1cccc(F)c1 | 0.0612
63 | CCN(CC)S(=O)(=O)c1ccc2[nH]cc(C(=O)NCCCN3CCN(c4ccc(OC)cc4)CC3)c(=O)c2c1 | 1.14
64 | NC1=NC(c2ccccc2)N(c2ccccc2)C(N)=N1 (stereo not given) | 1.12
65 | COc1cc(OC)c(NC(=O)C2c3ccccc3C(=O)N(C)C2c2cccs2)cc1Cl (stereo not given) | 0.546
66 | COc1cnc(-c2ccccn2)nc1NC(C)C | 0.0307
67 | Cc1nonc1C(=O)NN=Cc1ccc([N+](=O)[O-])o1 | 0.871
68 | COc1ccc(C=NNc2cc(C)nc3ccccc23)cc1 | 0.946
69 | CC(=O)N(C1=C(N2CCCCC2)C(=O)c2ccccc2C1=O)c1cccc(Cl)c1 | 0.144

Row | SMILES | viability index
70 | CC(=O)N(C1=C(N2CCCC2)C(=O)c2ccccc2C1=O)c1ccc(I)cc1 | 0.879
71 | COc1cccc2c1OCC(CN1CCC(C(=O)Nc3ccc(-n4cccn4)cc3)CC1)=C2 | 1.03
72 | O=C(Nc1ccc2nc3n(c(=O)c2c1)CCCCC3)C(=O)N1CCN(c2cccc(Cl)c2)CC1 | 0.432
73 | CC[n+]1c(SC)ccc2cc(OC)ccc21 | 0.681
74 | O=C(Nc1ccc2oc(-c3ccccc3F)nc2c1)c1ccc([N+](=O)[O-])o1 | 0.128
75 | C=CCN1C(=O)C(=C2Sc3ccc(OC)cc3N2C)SC1=Nc1ccccc1-c1ccccc1 | 0.448
76 | O=C(Nc1ccccc1C(=O)O)c1cccc(NC(=O)c2ccco2)c1 | 0.73
77 | COc1ccccc1NC(=O)C(=O)NCCc1ccc(OC)c(OC)c1 | 0.413
78 | CC(=O)N(C1=C(N(C)C)C(=O)c2ccccc2C1=O)c1cccc(Cl)c1 | 0
79 | O=[N+]([O-])c1ccc(N2CCN(C(=S)Nc3ccccc3)CC2)cc1 | 0.967
80 | CCOc1ccc(CCN2C(=S)N(c3cccc(C(F)(F)F)c3)C(=O)C2CC(=O)Nc2ccc(C(=O)OC)cc2)cc1OCC (stereo not given) | 0.582
81 | O=[N+]([O-])c1ccc(C=NNc2nc(Nc3ccccc3)nc(Nc3ccccc3)n2)o1 | 0.0664
82 | COc1ccc(Nc2nc(NN=Cc3cccc([N+](=O)[O-])c3OC)nc(Nc3ccc([N+](=O)[O-])cc3)n2)cc1 | 0.469
83 | CCC(CC)=NNC(=O)C(=O)NC1CCCCC1 | 1.13
84 | CCOC(=O)C1CCCN(C(=O)c2c(C)oc3c2C(=O)c2ccccc2C3=O)C1 (stereo not given) | 0.726
85 | Cc1ccnc(Nc2nc(-c3c(C)nc4sccn34)cs2)c1 | 0.822
86 | C[n+]1ccccc1C=Cc1cc(Br)ccc1O | 0.819
87 | Cc1cc(N2CCC(C)CC2)nc2ccc(NC(=O)c3ccc([N+](=O)[O-])o3)cc12 | 0.12
88 | O=C(O)CCNc1ccccc1[N+](=O)[O-] | 0.971
89 | CN(C)CCNc1cc(-c2ccc3ccccc3c2)nc2ccccc12 | 0.0331
90 | CC(C)NCC(O)Cn1c2ccc(Cl)cc2c2cc(Cl)ccc21 (stereo not given) | 0.419

From the supplement of paper PMC4723716
